Screening data: PubChem BioAssay, The Scripps Research Institute Molecular Screening Center
DAX1 inh-1 – DAX1 (NR0B1) inhibitors on StAR promoter, primary screen, cell-based, luminescence, SF-1 (NR5A1), full-length DAX-1; HEK293T StAR-luciferase reporter, SF-1/DAX-1 repression relief; inhibition, % at 6.8 µM; actives 1.1% (n = 370,000); AID 652010, 2013;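 active = inhibition above the mean over all tested compounds plus 3 SD, cut at about 3.6% in these data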;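 also: higher inhibition means more luminescence from relief of DAX-1 repression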
DAX1 inh-2 – DAX1 (NR0B1) inhibitors, primary screen, cell-based, HEK293, Gal4-DAX1, luciferase luminescence; AID 504766, 2011; inhibition, % at 6.75 µM; Nuclear receptor subfamily 0 group B member 1 (Homo sapiens), P51843; actives 0.99% (n = 340,000); HEK293 Gal4-DAX1 luciferase reporter;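 active = inhibition above the mean over all tested compounds plus 3 SD, cut at about 4.2% in these data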;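 also: inhibition shows as a rise in luminescence from relieved DAX1 repression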
Target sequence (P51843 207-470 limits assumed): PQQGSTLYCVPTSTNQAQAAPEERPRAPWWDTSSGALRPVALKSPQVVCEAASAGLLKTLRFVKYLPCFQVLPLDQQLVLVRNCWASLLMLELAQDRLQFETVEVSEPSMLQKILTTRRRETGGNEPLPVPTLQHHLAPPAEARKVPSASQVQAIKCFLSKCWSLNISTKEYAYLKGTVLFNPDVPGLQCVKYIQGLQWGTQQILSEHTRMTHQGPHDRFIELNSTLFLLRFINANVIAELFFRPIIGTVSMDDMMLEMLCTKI
hcDAF-12 act – H. contortus DAF-12 nuclear receptor activators, primary screen, cell-based, luminescence, HEK293, lit1-tk-luc reporter; AID 652067, 2013; actives 1.4% (n = 370,000); HEK293 hcDAF-12 lit1-tk-luc reporter; 0% DMSO, 100% Δ7-dafachronic acid; activation, % at 6.8 µM;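 active = activation above the mean of all tested compounds plus 3 SD, cut at about 5.5% in these data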
hgDAF-12 ag – H. glycines DAF-12 receptor agonists, primary screen, cell-based, luminescence, HEK293, GAL4 fusion, UAS-luciferase. AID 687014, 2013. Nuclear hormone receptor DAF-12 (Heterodera glycines), GAL4 fusion. activation, % at 6.8 µM. HEK293 GAL4-hgDAF12 UAS-luciferase reporter, agonist luminescence; normalized to butyrate control. actives 1.8% (n = 370,000);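 active = activation above a cutoff set at the mean of all screened compounds plus 3 SD, cut at about 10% in these data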
ssDAF-12 act – S. stercoralis DAF-12 nuclear receptor activators, primary screen, cell-based, luminescence, HEK293, GRIP1 co-expression, lit1-tk-luc; HEK293 ssDAF-12/GRIP1 lit1-tk-luc reporter; % of 3 µM dafachronic acid response; AID 652126, 2013; activation, % at 6.8 µM; Nuclear hormone receptor DAF-12 (Strongyloides stercoralis); actives 1% (n = 370,000);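 active = activation above the mean over all tested compounds plus 3 SD, cut at about 0.9% in these data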
Of the large screens only hits and unclear results are named; the others gave an inactive call. Only some compounds are listed: those with a hit (about 4.1% of all), similar ones and a draw of the others.

Cc1ccc(N=Nc2cc(C)ccc2O)c(C)c1	none
Cc1cccnc1NC(=S)Nc1ccc(Cl)c(Cl)c1	none
Cc1ccc(NC(=O)CSc2nnc(-c3cccnc3)n2Cc2ccco2)cc1C	none (no result: DAX1 inh-2)
O=C(CCN1C(=O)c2cccc3cccc(c23)C1=O)N1CCOCC1	hgDAF-12 ag 13
COCCNc1nc(NCc2ccc(C(C)C)cc2)c2sccc2n1	none (no result: DAX1 inh-2)
O=C(CSc1nnc(COc2ccccc2)n1-c1ccccc1)Nc1ccc(S(=O)(=O)Nc2nccs2)cc1	none (no result: DAX1 inh-2)
COC(=O)c1ccc(C2NC(C(=O)O)CS2)cc1 (configuration not stated)	DAX1 inh-2 4.6
CN[C@H]1C[C@H]2c3cc(-c4ccc5c(c4)OCO5)ccc3CCN2C[C@H]1[C@H](C)O	none (no result: DAX1 inh-2)
C=C1c2nc3ccccc3n2C=C(c2ccc(C)cc2)N1c1ccccc1	none
CC(=O)Nc1ccc(NC(=O)CCn2nnc3ccccc32)cc1	ssDAF-12 act 1.3
O=S1(=O)CC(N2CCC(c3ccccc3)CC2)CN1Cc1ccccc1 (configuration not stated)	none (no result: DAX1 inh-2)
Cc1cccc(-c2cccc3c4c([nH]c23)[C@@H]2C[C@H](N(C)C(=O)c3cccc(Cl)c3)[C@H]([C@H](C)O)CN2CC4)c1	none (no result: DAX1 inh-2)
Cc1csc(SCC(=O)NC(=O)c2ccccc2)n1	none
Nn1c(SCC(=O)N2c3ccccc3Sc3ccc(Cl)cc32)nnc1-c1cc(-c2ccc(F)cc2)n[nH]1	none (no result: DAX1 inh-2)
CCN(CC)CCCNC(=O)C1CCN(c2ncnc3c2sc2cccc(F)c23)CC1	ssDAF-12 act 1.0
Cc1ccc2nc(-c3cccc(Br)c3)c(Cc3cccc(F)c3)n2c1	DAX1 inh-1 4.3, hgDAF-12 ag 11 (no result: DAX1 inh-2)
Clc1ccc(Cl)c(-c2nn3c(COc4ccccc4)nnc3s2)c1	ssDAF-12 act 1.4
NC(=O)C1CCN(C2CC(=O)N(Cc3cccs3)C2=O)CC1 (configuration not stated)	ssDAF-12 act 1.2
CCOc1ccccc1N(CC(=O)Nc1ccccc1F)S(=O)(=O)c1ccccc1	hgDAF-12 ag 10
COc1ccc(CNC(=O)CNC(=O)CNS(=O)(=O)c2ccc(C)c(C)c2)cc1	ssDAF-12 act 0.9
CCCCCCCC(=O)N[C@H]1CC[C@@]23CCCN2C(=O)CCC[C@H]3[C@H]1CCC	none (no result: DAX1 inh-1, DAX1 inh-2)
Cc1ccc(NCc2n[nH]c(=S)n2-c2cccc(Cl)c2)cc1	DAX1 inh-2 4.5
Clc1ccc(-n2c(SCc3cccc4ccccc34)nnc2-c2cccnc2)cc1	none (no result: DAX1 inh-2)
Cc1ccc(Cn2cc(CN3[C@@H](CC(C)C)COc4cccc(F)c4S3(=O)=O)nn2)cc1	none (no result: DAX1 inh-2)
O=[N+]([O-])c1cccc(-c2noc(-c3ccco3)n2)c1	hgDAF-12 ag 12
CCOC(=O)Nc1ccc(S(=O)(=O)N2CCC(c3nc4ccccc4[nH]3)CC2)cc1	none
c1cncc(CNc2nc(-c3cccnc3)nc3ccccc23)c1	none
COc1ccc(C)cc1NC(=O)Cc1csc(NC(=O)Nc2ccccc2OC)n1	none
CCOC(=O)c1c(C)oc2cc(Cl)c(O)c(CN(C)C)c12	hgDAF-12 ag 13
COC(=O)[C@]12CCCCC=C1N(Cc1ccc3c(c1)OCO3)C(=O)[C@H](CC(=O)NCC1CCCCC1)C2	DAX1 inh-1 4.1 (no result: DAX1 inh-2)
O=C(O)CSc1cc(NS(=O)(=O)c2cccc([N+](=O)[O-])c2)c2ccccc2c1O	ssDAF-12 act 1.0
Cn1cc(C=O)c2ccccc21	ssDAF-12 act 1.3
O=C(CCN1CCC(c2ccccc2)C1)c1cccs1 (configuration not stated)	none
Cc1cc(Cl)ccc1OCCn1cncn1	hcDAF-12 act 6.0
Cc1oc(C(=O)O)cc1COc1cccc2ccccc12	none
Cc1occc1C(=O)NNC(=S)Nc1ccccc1	hgDAF-12 ag 12
